Laboratory results reported in PubChem BioAssay (NCI).
The panel holds about 83,000 compounds, 20% with a hit somewhere; the sample as a whole holds those more often.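 Cells were grown in 96-well plates and exposed to the test compound at a single concentration for 48 hours; results are reported as percent growth, with values below 10 considered active.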 Calls of active or inactive are those of the source.

Tested on: HS 578T breast
Experiment: NCI-60 one-dose screen, 48 h (100 = growth as untreated, 0 = no growth, -100 = all killed)
Conditions: 10 µM unless noted

Q: How did the growth turn out when CCC(c1ccccc1)C(CC)c1ccc(O)c(O)c1 (centres undefined) was run?
A: 87.1% (inactive)

Q: For NC(N)=Nc1ccc(S(=O)(=O)O)cc1, which growth is on record?
A: 105% (inactive)

Q: For O=C(/C=C/c1cc2ccccc2[nH]c1=O)/C=C/c1cc2ccccc2[nH]c1=O, which growth is on record?
A: 19.9% (inactive)

Q: How did the growth turn out when Nc1ccc(Nc2nccc(-c3ccc4ccccc4c3)n2)cc1 was run?
A: 43.1% (inactive)

Q: With C=C1CCC2C3(C)COC(c4ccc(OC)cc4Br)OC3CCC2(C)C1/C=C/C1=CCOC1=O (centres undefined) as the molecule, how does the growth read?
A: 94.7% (inactive)

Q: Which growth does the source give for CCC(=O)Oc1ccc(/C(=C(\C)c2ccccc2)c2ccc(OCCN(CC)CC)cc2)cc1 here?
A: 51.9% (inactive)

Q: CC(=O)/C(=C/c1cccc(Cl)c1)C(=O)c1ccccc1 was tested. Which growth did it give?
A: 94.7% (inactive)

Q: Which growth does the source give for NS(=O)(=O)c1ccc(-n2ncc3c(=O)[nH]c(CN4CCN(c5cc6c(cc5F)c(=O)c(C(=O)O)cn6C5CC5)CC4)nc32)cc1 here?
A: 97.8% (inactive)

Q: How did the growth turn out when COc1ccc(-c2nn(-c3ccccc3)cc2/C=C2\SC(=O)NC2=O)cc1 was run?
A: 106% (inactive)

Q: Which growth does the source give for O=C(COc1cccc(/C=C2/Oc3ccccc3C2=O)c1)Nc1nccs1 here?
A: 88.6% (inactive)

Q: CN1CCN(Cc2ccc(NC(=O)c3[nH]ncc3Nc3ncnc4sccc34)cc2)CC1 was tested. Which growth did it give?
A: -2.25% (active)

Q: How did the growth turn out when CC1=N/C(=C\c2cccc(Br)c2)C(=O)O1 was run?
A: 107% (inactive)

Q: COc1cc(C(=O)/C=C/c2c(C)n([O-])c3ccc(C)cc3[n+]2=O)cc(OC)c1OC was tested. Which growth did it give?
A: 52.8% (inactive)

Q: How did the growth turn out when CCN(CC)CC#CCOC(=O)[C@]1(C)CCC[C@@]2(C)[C@H]1CC(C=O)=C1C=C(C(C)C)CC[C@@H]12 was run?
A: 67.1% (inactive)
